# Inconclusive results are not listed. Where a call stands in place of a potency, no number is given. Values without a mark were called inactive. Activity calls are given as the source filed them. The call rests on the fitted dose curve; in most records, active means well fitted curve in the direction sought with a large enough effect; inconclusive means small, poorly fitted or top-dose-only effect, or another doubt; inactive means no such curve, though single readings can be large; an effect the other way counts as inactive or inconclusive.
# Tests used:
# CRL-7250 = normal cell line; assay: Cytotoxic Profiling of Annotated Libraries Using Quantitative High-Throughput Screening (AID 1296008); details: Five cell lines viability, CellTiter-Glo ATP luminescence, 48-72 h; max response: active compounds read low; further: nearly all actives have a fitted effect of over 60% in size; further: potency means the concentration at half of the fitted maximal effect
# Summary of the method: (§1)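 Compounds were pin-transferred onto cells and incubated 48 or 72 hr at 37 degree Celsius, 95% humidity. CellTiter-Glo was added, plates sat 10 min at room temperature, then ATP-coupled luminescence was imaged as the viability read-out.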
# HEK293 = assay: as above; details: Five cell lines viability, CellTiter-Glo ATP luminescence, 48-72 h; max response: active compounds read low
# Summary of the method: as §1
# HaCat [1] = assay: as above; details: Five cell lines viability, CellTiter-Glo ATP luminescence, 48-72 h; max response: active compounds read low
# Summary of the method: as §1
# KB-3-1 = assay: as above; details: Five cell lines viability, CellTiter-Glo ATP luminescence, 48-72 h; max response: active compounds read low
# Summary of the method: as §1
# NIH3T3 = assay: as above; details: Five cell lines viability, CellTiter-Glo ATP luminescence, 48-72 h; max response: active compounds read low
# Summary of the method: as §1
# HACAT [2] = assay: qHTS assay to identify novel small-molecules to repurpose for Merkel cell carcinoma treatment (AID 1296009); details: MCC and control cell lines, CellTiter-Glo viability, 72 h; at 44.8 µM (top of the series) unless noted; further: nearly all actives have a fitted effect of over 60% in size
# Summary of the method: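 Cells exposed to NPC (8-point) and MIPE (11-point) compound dilutions for 72 hr at 37 degree celsius; viability read by CellTiter-Glo luminescence, normalized to no-cell and DMSO in-plate controls.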
# C33A = assay: Primary qHTS to identify gynecologic anti-cancer compounds using libraries of approved drugs and bioactive compounds (AID 1345084); details: Gynecologic cancer cell panel viability, ATPlite luminescence, 48 h; series mostly up to 57.5 µM; further: nearly all actives have a fitted effect of over 55% in size
# Summary of the method: (§2)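 Five-concentration response, 48 h; readout is ATP-driven luciferase luminescence.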
# CAOV3 = assay: as above; details: Gynecologic cancer cell panel viability, ATPlite luminescence, 48 h; series mostly up to 57.5 µM
# Summary of the method: as §2
# CASKI = assay: as above; details: Gynecologic cancer cell panel viability, ATPlite luminescence, 48 h; series mostly up to 57.5 µM
# Summary of the method: as §2
# Es-2 = assay: as above; details: Gynecologic cancer cell panel viability, ATPlite luminescence, 48 h; series mostly up to 57.5 µM
# Summary of the method: as §2
# HeLa = assay: as above; details: Gynecologic cancer cell panel viability, ATPlite luminescence, 48 h; series mostly up to 57.5 µM
# Summary of the method: as §2
# Hek293T = assay: as above; details: Gynecologic cancer cell panel viability, ATPlite luminescence, 48 h, control line for the selectivity index; series mostly up to 57.5 µM
# Summary of the method: as §2
# JEG-3 = assay: as above; details: Gynecologic cancer cell panel viability, ATPlite luminescence, 48 h; series mostly up to 57.5 µM
# Summary of the method: as §2
SMILES,outcome (CRL-7250),max response (HEK293) [%],outcome (HaCat [1]),outcome (KB-3-1),max response (NIH3T3) [%],outcome (HACAT [2]),Potency (C33A),Potency (CAOV3),outcome (CASKI),Potency (Es-2),Potency (HeLa),Potency (Hek293T),Potency (JEG-3),max response (CRL-7250) [%],max response (KB-3-1) [%],outcome (NIH3T3),Potency (HEK293)
C=CC1(C)CC2CCC3C(C)(C(=O)O)CCCC3(C)C2=CC1=O (configuration not stated),inactive,-0.432,inactive,inactive,-4.63,inactive,inactive,inactive,inactive,inactive,inactive,inactive,inactive,–,–,–,–
COc1cc(/C=C/c2ccccc2)c(C(=O)O)c(O)c1CC=C(C)C,–,2.12,inactive,–,3.69,inactive,inactive,inactive,inactive,inactive,inactive,inactive,inactive,-4.97,6.27,–,–
CC(C)C[C@H](NC(=O)[C@@H]1O[C@H]1C(=O)O)C(=O)NCCCCN=C(N)N,–,-19.1,inactive,–,0.0799,inactive,inactive,inactive,inactive,inactive,inactive,inactive,inactive,-9.88,2.43,–,–
COc1cc(O)cc(O[C@@H]2O[C@H](CO)[C@@H](O[C@@H]3OC[C@](O)(CO)[C@H]3O)[C@H](O)[C@H]2O)c1OC,–,-4.25,inactive,inactive,2.33,inactive [at 17.4 µM],inactive,inactive,inactive,inactive,inactive,inactive,inactive,2.5,–,–,–
COC(=O)C1=CO[C@@H](O[C@@H]2O[C@H](CO)[C@@H](O)[C@H](O)[C@H]2O)[C@@H]2[C@@H](C(=O)O)CC[C@H]12,–,-0.168,inactive,–,0.607,inactive [at 17.4 µM],inactive,inactive,inactive,inactive,inactive,inactive,inactive,-20,3.46,–,–
C=CC1(C)CC=C2C(CCC3C(C)(C(=O)O)CCCC23C)C1 (configuration not stated),–,-4.6,inactive,–,-6.29,inactive,inactive,inactive,inactive,inactive,inactive,inactive,inactive,4.68,7.47,–,–
C=C1C(=O)OC[C@H]2C(C(=O)O)=CC3CC(C)(C)C[C@@]132 (some centres not stated),inactive,4.17,inactive,inactive,–,inactive,inactive,inactive,inactive,inactive,inactive,inactive,inactive,–,–,inactive,–
COC(=O)C1=C[C@@H](O)[C@@H](O)[C@H](O[C@@H]2O[C@H](CO)[C@@H](O)[C@H](O)[C@H]2OC(=O)/C=C/c2ccccc2)C1,–,-6.26,inactive,–,-1.73,inactive [at 17.4 µM],inactive,inactive,inactive,inactive,inactive,inactive,inactive,-2.62,-5.3,–,–
COc1cc(O)c(C(=O)O)c(CCc2ccccc2)c1,–,-6.57,inactive,–,-0.163,inactive,inactive,inactive,inactive,inactive,inactive,inactive,inactive,-1.14,9.04,–,–
CC1(C(=O)O)CCCC2(C)C3CCC4CC3(CCC12)CC4(O)CO (configuration not stated),–,-16.5,inactive,–,0.753,inactive,inactive,inactive,inactive,inactive,inactive,inactive,inactive,1.56,5.7,–,–
COc1ccccc1N1CCN(CCCCNC(=O)c2ccc(-c3cscn3)cc2)CC1,–,–,inactive,–,1.48,inactive,inactive,inactive,inactive,inactive,inactive,inactive,inactive,-3.11,-12.5,–,20.6 µM (active)
C/C(=C/CO)CC[C@H]1[C@]2(C)C[C@H](O)CC(C)(C)[C@H]2CC[C@]1(C)O,–,4.37,inactive,–,3.86,inactive,inactive,inactive,inactive,inactive,inactive,inactive,inactive,-3.5,3.57,–,–
CC1CC(=O)[C@]2(O)C(C(=O)OCCc3ccc(O)cc3)=CO[C@@H](O[C@@H]3O[C@H](CO)[C@@H](O)[C@H](O)[C@H]3O)[C@H]12 (some centres not stated),–,-6.36,inactive,inactive,-59.3,inactive [at 17.4 µM],inactive,inactive,inactive,inactive,inactive,inactive,inactive,-11.7,–,–,–
CC1=CCC[C@@H]2[C@@](C)(CCc3ccoc3)[C@H](C(=O)O)CC[C@@]12C,–,-0.612,inactive,–,-9.18,inactive,inactive,inactive,inactive,inactive,inactive,inactive,inactive,-0.266,-0.465,–,–

# Source: PubChem BioAssay (NCATS)
